From ChEMBL document CHEMBL4513216, “Probing the Open Global Health Chemical Diversity Library for Multistage-Active Starting Points for Next-Generation Antimalarials” (ACS Infect Dis, 2020)
The campaign covered roughly 69,000 compounds. About 8,600 (12%) showed an effect of 50% or more. This is one part of a sample in which strong results are shown more often than they occur.

System: Plasmodium berghei
Assay: Screen against P. berghei liver stage (PbLuc), transformed with Luciferase, at 10uM
Type: functional, HepG2
Conditions: tested at 10 uM

Row | Compound | INHIBITION
1 | Clc1ccc(CN2CCOC[C@H](Oc3cccnc3)C2)cc1 | -11.1%
2 | Cc1ccc(S(=O)(=O)NC(CO)CC(C)C)cc1N(C)C (stereo unspecified) | 31.7%
3 | CN(C)CCN1C(=O)CCC12CCCN(C(=O)N(C)C)CC2 (stereo unspecified) | 9.97%
4 | Cc1cccc(-c2noc(CN3CCC(N4CCNC4=O)CC3)n2)c1 | 41.1%
5 | Cc1nocc1C(=O)N1CCOC2(COCCN(C(C)C)C2)C1 (stereo unspecified) | 20.6%
6 | N#Cc1ccc(S(=O)(=O)N2CSCC2C(=O)NCC(F)(F)F)cc1 (stereo unspecified) | -13.5%
7 | CCc1ccc(-c2noc(Cn3nc(C(N)=O)ccc3=O)n2)cc1 | -16.3%
8 | CS(=O)(=O)N1C[C@H]2CNC[C@@]2(C(=O)NCCCc2ccccc2)C1 | 73.5%
9 | Cc1cc2nc(SCC(=O)N3CCCC3)n(-c3ccccc3)c(=O)c2[nH]1 | 16.6%
10 | CO[C@@H]1CCN(S(=O)(=O)c2cn(C)cn2)[C@H]1Cc1cnn(C)c1 | 49.1%
11 | COc1ccc(OC)c(C2CCN(C(=O)C3CCOCC3)C2)c1 (stereo unspecified) | 50.1%
12 | CC1CCN(C(=O)c2ccn(COc3ccccc3)n2)CC1 | -15.5%
13 | CN(C)C(=O)C1CN(Cc2nccs2)CCN(S(C)(=O)=O)C1 (stereo unspecified) | 7.52%
14 | Cc1cc(C)c(CNC(=O)CC2CCCO2)c(=O)[nH]1 (stereo unspecified) | 14.55%
15 | CC(C)n1cc(C(=O)N2CCC(n3cc(C(C)(C)C)nn3)CC2)cn1 | 29.8%
16 | O=c1c2ccccc2cnn1Cc1cncn1C1CC1 | 0.33%
17 | Cc1cc(C)nc(NCc2cc3n(n2)CCCN(C(=O)C2CCC2)C3)n1 | 13.3%
18 | COCCS(=O)(=O)NCc1ccc(N(C)C)c(C)c1 | 2.65%
19 | CCn1ncc2c1C(COC)N(C(=O)c1cscn1)CC2 (stereo unspecified) | 38.5%

Row | Compound | INHIBITION
20 | Cc1noc(C)c1-c1n[nH]c2c1CN(S(=O)(=O)c1ccsc1)CC2 | 39.4%
21 | NCCc1cccc(CN2CCN(c3ccccc3)C(=O)C2)c1 | 26.8%
22 | CCS(=O)(=O)Cc1nc(-c2cnn3c(C)cc(C)nc23)no1 | 70.5%
23 | Cc1ccc(F)c(C(=O)Nc2c(C(N)=O)n[nH]c2C)c1 | -18.3%
24 | CNS(=O)(=O)CC(=O)NCc1cc2c(s1)CCCCC2 | 28.9%
25 | Cc1cnc(C(=O)N2CCc3ncnc(-c4cnn(C)c4)c3CC2)cn1 | -3.33%
26 | CN(Cc1ccco1)[C@@H]1CN(Cc2ccsc2)C[C@@H]2CCCO[C@@H]21 | 17.5%
27 | O=C(CSc1ccc2c(c1)OCCO2)NS(=O)(=O)c1cc(F)ccc1F | 27.6%
28 | COc1ccc(C2CCCN2Cc2nnnn2C2CC2)cc1OC (stereo unspecified) | 19.7%
29 | O=C1CC[C@H]2[C@H](CCN2c2ccccn2)N1CC1CCOCC1 | 12.7%
30 | O=C(C1CCOC1)N1CCc2ncnc(NC3CCC3)c2CC1 (stereo unspecified) | 51.3%
31 | COCC1CN(C(=O)COc2ccccc2)Cc2cn(C)nc21 (stereo unspecified) | 11.5%
32 | Fc1cccc(-c2nc(CN3CCCC3Cn3cncn3)co2)c1 (stereo unspecified) | 7.12%
33 | CCNC(=O)c1ccc(NC(=O)N(C)Cc2cccn2C)c(C)c1 | 54.6%
34 | Cc1ccc(-n2cc(C(=O)N3CCn4c(C)nnc4C3)nn2)cc1 | 15.9%
35 | Cc1cc(NC(C)Cc2cccnc2)n2nccc2n1 (stereo unspecified) | 23%
36 | Cc1n[nH]c(C)c1Sc1ccccc1NC(=O)N1CCOCC1 | 30.3%
37 | Cc1cc(C(=O)N(C)Cc2ccn[nH]2)c(NC(=O)C(C)(C)C)s1 | 51.3%
38 | CCN(C)c1ncnc2c1CCN(Cc1ccncc1)CC2 | 38.3%

Row | Compound | INHIBITION
39 | Cc1ccc(N2CC[C@H]3O[C@@H](C(=O)NCc4ccco4)CC[C@H]32)nn1 | 21.6%
40 | CCc1nc(CN(C(C)=O)C2CCN(CCc3cccs3)C2)no1 (stereo unspecified) | 36.1%
41 | Cc1cc(S(=O)(=O)N2CCCN3CCCC3C2)ccc1F (stereo unspecified) | 88.1%
42 | CN1CC(=O)N(c2cnn(C)c2)CC12CCN(Cc1cccnc1)C2 (stereo unspecified) | 39.8%
43 | O[C@H]1[C@H](NCCSc2ccccn2)c2ccccc2C12CCNCC2 | 52.2%
44 | Cc1ncsc1CCN(C)C1CCN(c2ncnc3[nH]cnc23)CC1 | 50.8%
45 | CCCn1nc2c(cc1=O)CN(Cc1ccccn1)CC2 | 58.3%
46 | O=C(NCc1ccccc1F)Nc1ccn(CCN2CCOCC2)n1 | 50.1%
47 | C1CC(N2Cc3nnn(CC4CC4)c3C(COCC3CC3)C2)C1 (stereo unspecified) | 67.3%
48 | CCc1nnc(CN(C)Cc2cccc(C(=O)Nc3cnn(C)c3)c2)o1 | 28.7%
49 | CCc1cc(NC(=O)C2CCCN(C(=O)NCC(C)C)C2)[nH]n1 (stereo unspecified) | 19.3%
50 | CC(C)C(Sc1nnc(NC2CC2)s1)C(=O)NCc1cccnc1 (stereo unspecified) | -26.7%
51 | CCN1C(=O)C(c2ccccc2)CC12CCN(CCO)CC2 (stereo unspecified) | 19.8%
52 | COc1ccc(S(=O)(=O)N[C@H]2CN(C(C)=O)C[C@@H]2C2CC2)cc1C | 9.63%
53 | Cn1ccnc1C(=O)N[C@@H]1CN(Cc2ccc(F)cc2)[C@@H]2CCCO[C@@H]21 | 49.4%
54 | Cc1cccn2cc(C[S+]([O-])Cc3noc(C(C)C)n3)nc12 (stereo unspecified) | -9.51%
55 | CCCC(=O)N1CCC(c2nn(C)c(=O)n2-c2ccccc2)CC1 | 28.7%
56 | Cc1nonc1CN(C)c1nc(-c2cccnc2)nc2c1CCNC2 | 81.1%
